Screens: PubChem BioAssay, National Center for Advancing Translational Sciences (NCATS)
Only some compounds are listed: those with a hit (about 13% of all), similar ones and a draw of the others.
HCV inh: HCV inhibition. Huh7.5.1 HCVcc-Cre infection, luciferase reporter, 44 h. Potency, µM (highest dose often 41.8 µM), actives largely listed as inhibitors. 340,000 tested, 3.4% active
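Seed cells (1,000/well) for 4 h; treat with compound and infect with HCVcc-Cre, moi about 0.5. Incubate 44 h, then detect luciferase activity.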
HCMV antiviral: inhibitors of human cytomegalovirus; activity change, negative = inhibition, % at 57.5 µM; HFF cells, HCMV-luciferase reporter, 72 h; hits give low values; 410,000 tested, 4.5% active; in the data active = activity change below about -60%; inconclusive = no clear call, values can overlap the other calls; inactive = above about -39%
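Cell-based, HFFs, 1000 cells/well, 16 h 37C; cpds in DMSO + HCMV-luc, MOI 1 PFU/cell; 72 h 37C; OneGlo luminescence after 5 min RT; norm. to buffer vs Salinomycin 10uM.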
Pf growth 96h: P. falciparum growth inhibition at 96 hours | P. falciparum luciferase reporter growth, 96 h | 320,000 tested, 6.9% active | Potency, µM (series often up to 28.7 µM), actives largely listed as inhibitors
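Compounds incubated with erythrocytes infected by luciferase-expressing P. falciparum (2% hematocrit, 0.05% parasitemia final) for 96 hours, 37 C in 5% CO2. Growth inhibition scored as decreased luciferase luminescence.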
Pf growth 48h: inhibits P. falciparum growth in the first generation, 48 h | 310,000 tested, 5.9% active | P. falciparum luciferase growth in erythrocytes, 48 h | Potency, µM (highest dose often 28.7 µM), actives largely listed as inhibitors | AID 504832
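Compounds are pin-transferred into medium, infected erythrocytes (2% hematocrit, 0.1% parasitemia final) are added, and plates sit one parasite generation at 37 C in 5% CO2. Detection reagent is then added and luminescence measured.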
Large screens that a line does not name were inactive. Unless noted, calls come from the whole dose curve; as a rule, active = well fitted inhibition curve with a large enough effect; inconclusive = small, poorly fitted or top-dose-only effect, or another doubt; inactive = no such curve, though single readings can be large or run the other way.

Cc1ccccc1N(Cc1cc(=O)[nH]c2ccccc12)C(=O)CCl	HCMV antiviral -101, Pf growth 96h 1.9µM, Pf growth 48h 4.7µM (no result: HCV inh)
O=C1/C(=C\c2ccc(Cl)c(Cl)c2)CN(C(=O)CCN2CCOCC2)C/C1=C/c1ccc(Cl)c(Cl)c1	HCV inh inconclusive, HCMV antiviral -102 (no result: Pf growth 96h, Pf growth 48h)
CC1(C)N=C(N)N=C(N)N1c1ccc(F)cc1F	Pf growth 96h 9.3µM, Pf growth 48h inconclusive
COC(=O)c1cccc(Nc2c(-c3ccc(O)c(OC)c3)nc3nc[nH]n23)c1	none (no result: HCV inh, Pf growth 96h, Pf growth 48h)
COc1ccc(-c2nc3c4ccccc4n(CC(=O)N4CCN(c5ccccc5OC)CC4)c(=O)n3n2)cc1	none (no result: HCV inh, Pf growth 96h, Pf growth 48h)
CCOC(=O)N1CCC(NC(=O)c2ccc3c(c2)N(Cc2ccc(Cl)cc2)C(=O)c2ccccc2S3(=O)=O)CC1	none (no result: HCV inh, Pf growth 96h, Pf growth 48h)
COc1ccc(C2CC(=O)c3c(O)cc(O)cc3O2)cc1O (centres undefined)	none (no result: Pf growth 96h, Pf growth 48h)
Cc1ccc(-n2nc3c(N4CCC(C(=O)NC5CCC(C)CC5)CC4)nnc(C)c3c2C)cc1 (centres undefined)	none (no result: HCV inh, Pf growth 96h, Pf growth 48h)
Cc1ccccc1OCC(=O)Nc1ccc(S(=O)(=O)N(Cc2ccccc2)c2ccccc2)cc1	none (no result: HCV inh, Pf growth 96h, Pf growth 48h)
CCC(=O)N(Cc1cc(=O)[nH]c2ccccc12)c1ccccc1	none
CC1(C)N=C(N)N=C(N)N1c1cccc(CN)c1	Pf growth 96h 0.93µM, Pf growth 48h 0.83µM
CCC(=O)Nc1ccc(S(=O)(=O)Nc2ncccn2)cc1	Pf growth 96h 9.28µM (no result: Pf growth 48h)
CCCCn1cc(S(=O)(=O)c2ccc(Cl)cc2)c(=O)c2cc(F)c(N3CCCC(C)C3)cc21 (centres undefined)	none (no result: HCV inh, Pf growth 96h, Pf growth 48h)
Cc1ccc(C2c3[nH]c4ccccc4c3C[C@H]3C(=O)N(c4ccccc4C(=O)NCCN4CCOCC4)C(=O)N23)cc1 (some centres undefined)	Pf growth 96h inconclusive, Pf growth 48h 15µM
O=C(N/N=C/c1cccc([N+](=O)[O-])c1)c1cccc(Br)c1	none
CN(C)c1ccc(C(=O)Nc2c(C(=O)NC(C)(C)C)oc3ccccc23)cc1	none (no result: HCV inh, Pf growth 96h, Pf growth 48h)
O=C(Nc1cccc(S(=O)(=O)N2CCCCC2)c1)Nc1ccc(Cl)cc1Cl	HCV inh inconclusive, HCMV antiviral -100, Pf growth 96h inconclusive
COc1cccc(Nc2sc(C(=O)c3ccc(F)cc3)c(N)c2C(=O)NCc2ccc(Cl)cc2)c1	none (no result: HCV inh, Pf growth 96h, Pf growth 48h)
CCCN(C(=O)c1cc2c(=O)oc3ccccc3c2s1)c1ccccc1C	none (no result: HCV inh, Pf growth 96h, Pf growth 48h)
Cc1cc(NC(=O)CSc2nc(-c3ccco3)cc(C(F)(F)F)n2)n(-c2ccccc2)n1	HCV inh 32µM, Pf growth 48h inconclusive
O=C1N(Cc2cccnc2)C[C@@H]2C[C@@H](c3cccc(C(F)(F)F)c3)N3CCC[C@@]123	Pf growth 96h 10µM, Pf growth 48h inconclusive
O=S(=O)(Nc1ccc(F)cc1F)c1ccc(Br)s1	none (no result: HCV inh, Pf growth 96h, Pf growth 48h)
CCOc1ccc(-c2nn(-c3ccccc3)cc2C2NC(=O)NC(C)=C2C(=O)OC(C)C)cc1 (centres undefined)	HCMV antiviral -67 (no result: HCV inh, Pf growth 96h, Pf growth 48h)
CCn1c(O)c(N=NC(=O)CNc2cccc(C)c2)c2ccccc21	none
COc1ccc(CNC(=O)C2CCCCN2S(=O)(=O)c2ccc(F)cc2)cc1 (centres undefined)	none (no result: HCV inh, Pf growth 96h, Pf growth 48h)
O=C1N(Cc2cccnc2)C[C@@H]2C[C@@H](c3ccc4nonc4c3)N3CCC[C@@]123	none
Cn1cc(CN2CCC(O)CC2)c(-c2ccc(Oc3ccccc3)cc2)n1	Pf growth 96h 9.3µM
Fc1ccc(C(Nc2ccccc2Cl)c2nnc(-c3ccccc3Cl)o2)cc1 (centres undefined)	none (no result: HCV inh, Pf growth 96h, Pf growth 48h)
CCn1cc(C(=O)N2CCN(c3ccc(F)cc3)CC2)c(=O)c2cc(S(=O)(=O)N3CCOCC3)ccc21	none (no result: HCV inh, Pf growth 96h, Pf growth 48h)
CCOc1ccc(OCC)c(NC(=O)CSc2nnnn2CC)c1	HCV inh inconclusive
O=C(c1ccco1)N1CCCC(N2CCN(c3cccc(C(F)(F)F)c3)CC2)C1 (centres undefined)	HCV inh 22µM, Pf growth 48h 10µM
COc1ccc(NC(=O)CC2C(=O)N(CCc3ccccc3)C(=S)N2Cc2cccnc2)cc1 (centres undefined)	HCV inh inconclusive, Pf growth 96h 13µM, Pf growth 48h 12µM
Fc1ccc2[nH]c3c(N4CCN(c5ccccc5)CC4)ncnc3c2c1	HCV inh 7.9µM, HCMV antiviral -97, Pf growth 96h 12µM, Pf growth 48h 13µM
CN(C)c1ccc(CNC(=O)CN2C(=O)c3cccnc3Oc3ccc(Cl)cc32)cc1	none (no result: HCV inh, Pf growth 96h, Pf growth 48h)
CN(Cc1cc(Br)cc(Br)c1N)C1CCCCC1	Pf growth 96h 19µM, Pf growth 48h inconclusive (no result: HCV inh)
CCN(CC)S(=O)(=O)c1ccc(NC(=O)c2ccc(Cl)nc2)cc1	HCMV antiviral -62, Pf growth 96h 4.7µM, Pf growth 48h inconclusive
Oc1ccc(Br)cc1-c1cc(-c2ccc(Cl)cc2)n[nH]1	HCV inh 10µM, HCMV antiviral -77, Pf growth 48h 1.2µM (no result: Pf growth 96h)
COc1cccc(CC(NC(C)=O)C(=O)NC2CCN(c3c(Cc4ccccc4)c(C)nc4ncnn34)CC2)c1OC (centres undefined)	HCV inh inconclusive, Pf growth 96h inconclusive, Pf growth 48h 5.9µM
CCn1c2ccccc2c2cc(NC(=O)c3ccco3)ccc21	HCV inh 3.2µM, HCMV antiviral -69, Pf growth 48h 13µM (no result: Pf growth 96h)
